Experimental data reported in PubChem BioAssay (NCATS).
Inconclusive results are not listed. The source made the active and inactive calls. The call rests on the fitted dose curve; in most records, active means well fitted inhibition curve with a large enough effect; inconclusive means small, poorly fitted or top-dose-only effect; inactive means flat fitted curve, though single readings scatter.

How the values were obtained:
[1] = target: Glutathione peroxidase 1 (Homo sapiens) (UniProt P07203); test: Primary qHTS Assay for Inhibitors of Recombinant Selenoprotein Glutathione Peroxidase 1 (GPX1) (AID 1845191); further: nearly all actives have a fitted effect of over 65% in size
Sequence of Glutathione peroxidase 1 (Homo sapiens) (P07203 whole entry, looked up): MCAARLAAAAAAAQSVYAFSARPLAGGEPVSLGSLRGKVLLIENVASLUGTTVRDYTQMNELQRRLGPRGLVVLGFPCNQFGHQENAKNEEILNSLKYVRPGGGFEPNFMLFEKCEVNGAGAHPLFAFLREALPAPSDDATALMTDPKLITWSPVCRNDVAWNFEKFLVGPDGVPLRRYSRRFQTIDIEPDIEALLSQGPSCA
Method in brief: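 GR-coupled assay: compounds preincubated 30 min at room temperature with GPX1, then reaction started with CHP; final 10 nM GPX1, 1 mM GSH, 0.5 mM CHP, 0.5 mM NADPH, 100 nM GR, 0.01% BSA, pH 7.5 Tris buffer. NADPH fluorescence (340/450 nm) read at 0 and 15 min.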

[2] = target: Phospholipid hydroperoxide glutathione peroxidase GPX4 (Homo sapiens) (UniProt P36969); test: Primary qHTS Assay for Inhibitors of Recombinant Selenoprotein Glutathione Peroxidase 4 (GPX4) (AID 1845192); further: nearly all actives have a fitted effect of over 65% in size; on activity change, negative = inhibition: series mostly up to about 50 µM; on the % scale 0 is the no-effect control and ±100 the full control effect
Sequence of Phospholipid hydroperoxide glutathione peroxidase GPX4 (Homo sapiens) (P36969 whole entry, looked up): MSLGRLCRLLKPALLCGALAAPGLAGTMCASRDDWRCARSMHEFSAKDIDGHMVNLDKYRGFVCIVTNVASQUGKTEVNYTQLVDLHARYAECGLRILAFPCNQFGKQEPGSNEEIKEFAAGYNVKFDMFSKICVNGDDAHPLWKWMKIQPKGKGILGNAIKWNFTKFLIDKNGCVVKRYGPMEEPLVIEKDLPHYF
Method in brief: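 GR-coupled assay: recombinant GPX4 preincubated 30 min with compound at room temperature; final 200 nM GPX4, 1 mM GSH, 0.5 mM cumene hydroperoxide, 0.5 mM NADPH, 100 nM GR, 0.01% BSA, pH 7.5 Tris. NADPH fluorescence (340/450 nm) read at 0 and 15 min.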

[3] = target: Luciferin 4-monooxygenase (Photinus pyralis) (UniProt P08659); test: Primary firefly luciferase (FLuc) qHTS assay for identification of artifact compounds. (AID 1845220); further: nearly all actives have a fitted effect of over 60% in size;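 on activity change, negative = inhibition: series mostly up to about 54 µM; plate controls were DMSO vehicle for no effect and no enzyme for full effect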
Method in brief: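 Titrated compounds were incubated 15 min at RT, protected from light, with luciferin and ATP at 10 uM; reaction started with 10 nM FLuc, luminescence imaged at 5 min, and concentration-response fitted by Hill equation.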

Cc1ccc(Nc2nnc(-c3ccc([N+](=O)[O-])cc3)o2)cc1Cl
inactive: Potency [1] | Potency [2] | Potency [3]

COc1cc(CO)cc(OC)c1O[C@@H]1O[C@H](CO)[C@@H](O)[C@H](O)[C@H]1O
inactive: Potency [1] | Potency [2] | Potency [3]

C=C(C)[C@@]1(O)C[C@@]2(C)C(=CC1=O)CC[C@@H](O)[C@@H]2C
inactive: Potency [1] | Potency [2] | Potency [3]

C=C[C@@](C)(CCC=C(C)C)O[C@@H]1O[C@H](CO[C@@H]2OC[C@H](O)[C@H](O)[C@H]2O)[C@@H](O)[C@H](O)[C@H]1O
inactive: Potency [1] | Potency [2] | Potency [3]

COc1ccc(OC)c(C2C(C#N)=C(N)Oc3n[nH]c(-c4ccc5ccccc5c4)c32)c1 (centres undefined)
inactive: Potency [1] | Potency [2] | Potency [3]

CC(C)C1CCC(CO)=CC1/C=C(\CO)C(=O)OCC1(O)CCC(C(C)C)C2C=C(C(=O)O)COC(=O)C21 (centres undefined)
inactive: Potency [1] | Potency [2] | Potency [3]

C/C=C(\C)C(=O)OC[C@H]1O[C@@H](O[C@H]2[C@@H](O[C@H]3O[C@H](COC(=O)/C(C)=C/C)[C@@H](O)[C@H](O)[C@H]3O[C@@H]3O[C@H](CO)[C@@H](O)[C@H](OC(=O)/C(C)=C/C)[C@H]3O)O[C@H](COC(=O)/C(C)=C/C)[C@@H](O)[C@@H]2O)[C@H](O)[C@@H](O)[C@@H]1O
inactive: Potency [1] | Potency [2] | activity change, negative = inhibition [3] 2.77% [at 11.6 µM]

COC(=O)C1=CO[C@@H](O[C@@H]2O[C@H](CO)[C@@H](O)[C@H](O)[C@H]2O)[C@@H]2[C@@H](C)[C@@H](OC(=O)/C=C/c3ccccc3)[C@@H](O)[C@H]12
inactive: Potency [1] | Potency [2] | Potency [3]
